Assay [1] can be described thus: Nuclear factor erythroid 2-related factor 2/antioxidant responsive element (Nrf2/ARE) small molecule agonists: qHTS cell viability counter screen in human keratinocytes (AID 1919968; active = well fitted curve in the direction sought with a large enough effect in the repeat runs; an effect the other way counts as inactive or inconclusive; also: nearly all actives have a fitted effect of over 55% in size). In a few lines: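 Seed 1,500 KeratinoSens cells per well, then incubate 5 h at 37 C/5% CO2. Add compounds in DMSO and incubate 23 h. Add CellTiter-Fluor, wait 1 h and read fluorescence.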
A general note: Quantitative high-throughput screening tests each substance at several concentrations.

A short description of assay [2]: Nuclear factor erythroid 2-related factor 2/antioxidant responsive element (Nrf2/ARE) small molecule agonists: luciferase reporter gene qHTS assay in human keratinocytes (AID 1919969; also: nearly all actives have a fitted effect of over 35% in size). (In general: Reporter assays use an easily measured gene product as a stand-in for the process of interest.)
The target in assay [3] is Gonadotropin-releasing hormone receptor (Homo sapiens) (UniProt P30968). The experiment in a line: Human gonadotropin-releasing hormone receptor (GnRHR) small molecule agonists, calcium flux assay in GnRHR-HEK293 cells (AID 1920063). Also: nearly all actives have a fitted effect of over 35% in size. In a few lines: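 Cells: HEK293 stably expressing human GnRHR. Steps: overnight (18 h) culture, 1 h calcium dye loading at 37 C, compound addition, kinetic fluorescence read at 480/540 nm. Each compound tested at 15 concentrations in triplicate.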
Sequence of Gonadotropin-releasing hormone receptor (Homo sapiens) (P30968 whole entry, looked up): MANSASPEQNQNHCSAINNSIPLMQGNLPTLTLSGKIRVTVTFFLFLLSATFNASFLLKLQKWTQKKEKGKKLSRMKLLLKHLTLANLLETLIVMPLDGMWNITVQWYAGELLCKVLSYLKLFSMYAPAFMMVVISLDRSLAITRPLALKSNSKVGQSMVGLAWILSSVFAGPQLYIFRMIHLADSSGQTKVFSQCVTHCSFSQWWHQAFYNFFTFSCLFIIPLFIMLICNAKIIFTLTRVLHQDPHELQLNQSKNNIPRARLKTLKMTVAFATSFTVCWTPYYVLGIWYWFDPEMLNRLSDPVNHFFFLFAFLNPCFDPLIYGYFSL
A general note: A change in cytosolic calcium serves as a functional read-out for many receptors and channels.

Assay [4] has as its target KiSS-1 receptor (Homo sapiens) (UniProt Q969F8). The assay can be described thus: Human kisspeptin (KISS1R) small molecule agonists, calcium flux assay in KISS1R-HEK293 cells (AID 1920064; active = well fitted curve in the direction sought with a large enough effect in the repeat runs; an effect the other way counts as inactive or inconclusive). In a few lines: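 Cells plated and incubated 18 h; dye added, 1 h at 37 C; compounds in DMSO pinned in; signal read at 480/540 nm every second for 3 min. Each compound tested at 15 concentrations in triplicate.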

A short description of assay [5]: G protein-coupled receptor (GPCR) small molecule agonists, calcium flux assay: HEK293 wild type cell line counter screen (AID 1920065). The gist of the method: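 Counter-screen of the Tox21 10K library for non-specific calcium release: dye-loaded cells received compounds in DMSO and were monitored by kinetic fluorescence (480/540 nm, 3 min). Fifteen concentrations, run in triplicate.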

Assay [6] can be described thus: p53 small molecule agonists, cell-based qHTS assay with human liver microsomes (AID 1963577).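 Also: p53 response element beta-lactamase reporter cells with liver microsomes plus NADPH.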 The gist of the method:
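p53RE-bla cells; 5 h settle, 37 C/5% CO2; cpd + HLM 0.5 mg/mL + NADPH 0.5 mg/mL (final); 16 h 37 C; LiveBLAzer 2 h RT dark; fluorescence readout.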

A short description of assay [7]: p53 small molecule agonists, cell-based qHTS assay with rat liver microsomes (AID 1963578). The gist of the method:
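Rat liver microsome activation: microsomes 0.5 mg/mL, NADPH 0.5 mg/mL final; p53RE-bla cells, 16 h 37 C; LiveBLAzer readout, 2 h RT dark.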

A short description of assay [8]: p53 small molecule agonists, cell-based qHTS assay with human liver microsomes: qHTS cell viability counter screen (AID 1963579). Also: nearly all actives have a fitted effect of over 45% in size. In a few lines: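 Luminescent CellTiter-Glo read-out, 30 min at room temperature, gauged cytotoxicity in p53RE-bla cells exposed 16 h at 37 C to DMSO-dissolved compounds with metabolic activation by human liver microsomes and NADPH, each 0.5 mg/mL final.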

Assay [9] is described as follows: p53 small molecule agonists, cell-based qHTS assay with rat liver microsomes: qHTS cell viability counter screen (AID 1963580). Also: nearly all actives have a fitted effect of over 45% in size. In a few lines:
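Viability is assessed in parallel with the p53 reporter read: HCT-116 p53RE-bla cells receive compounds plus rat microsomes and NADPH (0.5 mg/mL final apiece), incubate 16 h at 37 C, and then CellTiter-Glo luminescence is recorded.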

Assay [10] can be described thus: p53 small molecule agonists, cell-based qHTS assay: qHTS cell viability counter screen (AID 1963581). Also: nearly all actives have a fitted effect of over 45% in size. The gist of the method:
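Cells: HCT-116 with p53 response element-driven beta-lactamase. Treatment: 16 h, 37 C, compounds in DMSO. Read: CellTiter-Glo luminescence after 30 min RT.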

Assay [11] has as its target 5-hydroxytryptamine receptor 2A (Homo sapiens) (UniProt P28223). The experiment in a line: 5-hydroxytryptamine receptor 2A (HTR2A) small molecule antagonists, cell-based qHTS assay (AID 1963586). Also: nearly all actives have a fitted effect of over 45% in size. The gist of the method: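 Antagonist-mode intracellular calcium assay: DOI (4 nM) added after 5 min compound pre-incubation at room temperature to dye-loaded HTR2A-CHO cells. Fluorescence followed for 3 min, sampled every second.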

Assay [12] has the same target. The assay can be described thus: 5-hydroxytryptamine receptor 2A (HTR2A) small molecule agonists, cell-based qHTS assay (AID 1963587). Also: nearly all actives have a fitted effect of over 30% in size. Also: potency is read from the fitted curve at half-maximal effect. In a few lines:
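CHO cells stably expressing human HTR2A, plated 18 h, loaded with calcium dye 1 h at 37 C. Agonist mode: compounds added and intracellular calcium fluorescence recorded kinetically for 2 min at 1 sec intervals.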

Assay [13] deals with Muscarinic acetylcholine receptor M1 (Homo sapiens) (UniProt P11229). The experiment in a line: Cholinergic receptor muscarinic 1 (CHRM1) small molecule antagonists, cell-based qHTS assay (AID 1963588). Also: nearly all actives have a fitted effect of over 40% in size. In a few lines: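 CHRM1-CHO calcium-flux assay, antagonist mode. Cells were seeded 18 h, dye-loaded 1 h at 37 C and given compound for 5 min at RT, then acetylcholine was added at 50nM. FDSS fluorescence was read 3 min; 15 concentrations, three runs.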
Sequence of Muscarinic acetylcholine receptor M1 (Homo sapiens) (P11229 whole entry, looked up): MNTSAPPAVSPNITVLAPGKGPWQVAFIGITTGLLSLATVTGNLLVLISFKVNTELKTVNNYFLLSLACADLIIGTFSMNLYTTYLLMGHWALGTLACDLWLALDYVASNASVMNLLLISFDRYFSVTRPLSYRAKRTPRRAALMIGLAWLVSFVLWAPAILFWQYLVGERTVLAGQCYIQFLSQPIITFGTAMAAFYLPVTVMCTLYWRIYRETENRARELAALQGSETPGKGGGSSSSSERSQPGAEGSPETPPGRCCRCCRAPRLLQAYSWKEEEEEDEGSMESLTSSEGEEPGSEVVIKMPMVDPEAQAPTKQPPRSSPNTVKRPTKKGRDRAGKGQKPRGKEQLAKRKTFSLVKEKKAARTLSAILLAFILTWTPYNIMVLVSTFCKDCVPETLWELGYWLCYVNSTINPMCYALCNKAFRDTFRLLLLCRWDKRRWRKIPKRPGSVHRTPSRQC

For assay [14] the target is unchanged. The experiment in a line: Cholinergic receptor muscarinic 1 (CHRM1) small molecule agonists, cell-based qHTS assay (AID 1963589). Also: nearly all actives have a fitted effect of over 35% in size. In a few lines:
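Agonist-mode qHTS in CHO cells stably carrying human muscarinic M1. Intracellular calcium is tracked by fluorescence every second after compound transfer; each compound runs at 15 concentrations in three independent runs.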

The nature of assay [15]: cAMP Responsive Elements (CRE) small molecule agonists, cell-based qHTS assay (AID 1963590). The gist of the method: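 Agonist mode qHTS in CRE-bla HEK 293T cells: compounds dosed from DMSO for 3 h at 37 C/5% CO2, followed by LiveBLAzer B/G FRET substrate for 2 h at room temperature.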
The nature of assay [16]: cAMP Responsive Elements (CRE) small molecule antagonists, cell-based qHTS assay (AID 1963591; active = well fitted inhibition curve with a large enough effect in the signal ratio in the repeat runs, not every such curve was filed as active; the % refers to the signal ratio). The gist of the method: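 Antagonist mode: test compounds are co-incubated with the adenylyl cyclase activator NKH477 (0.25 uM final) on CRE-bla HEK293T cells for 3 h at 37 °C, followed by LiveBLAzer substrate loading.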
Assay [17] has as its target Beta-2 adrenergic receptor (Homo sapiens) (UniProt P07550). The assay can be described thus: Adrenergic beta2 receptor (ADRB2) small molecule antagonists, cell-based qHTS assay (AID 1963592). Also: series mostly up to about 92 µM; nearly all actives have a fitted effect of over 50% in size. The gist of the method: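 Cells (CHO, stable ADRB2 overexpression) incubated 18-20hr at 37C; compounds added from DMSO; agonist mix (1nM isoproterenol, 100uM IBMX, 25uM Ro-20-1724) added; 0.5hr RT; d2-cAMP and anti-cAMP-cryptate added; 1hr RT; 665/615 nm read.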

For assay [18], the target named is D(2) dopamine receptor (Homo sapiens) (UniProt P14416). The experiment in a line: Dopamine D2 receptor (DRD2) small molecule agonists, cell-based qHTS assay (AID 1963594). Also: nearly all actives have a fitted effect of over 35% in size. The gist of the method: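 HEK293 cells stably expressing human DRD2, pre-treated with PDE inhibitor Ro20-1724 (0.1 mM final) and compound 10 min at room temperature, then stimulated with NKH477 (200nM […]) for 30 min. cAMP read by HTRF (665/620 nm).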
Sequence of D(2) dopamine receptor (Homo sapiens) (P14416 whole entry, looked up): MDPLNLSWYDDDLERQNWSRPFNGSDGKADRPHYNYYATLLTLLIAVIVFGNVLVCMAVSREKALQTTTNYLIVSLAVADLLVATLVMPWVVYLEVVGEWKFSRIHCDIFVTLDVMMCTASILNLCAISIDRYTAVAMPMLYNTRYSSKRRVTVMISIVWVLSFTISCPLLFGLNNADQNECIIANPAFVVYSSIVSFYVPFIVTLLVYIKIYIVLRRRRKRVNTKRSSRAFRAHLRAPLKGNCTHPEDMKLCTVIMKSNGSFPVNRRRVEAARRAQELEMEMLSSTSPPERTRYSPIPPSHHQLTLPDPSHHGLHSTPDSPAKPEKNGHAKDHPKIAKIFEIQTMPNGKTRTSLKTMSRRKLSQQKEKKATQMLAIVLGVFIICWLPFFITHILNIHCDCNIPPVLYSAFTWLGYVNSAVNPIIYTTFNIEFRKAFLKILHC

Assay [19] shares this target. The assay can be described thus: Dopamine D2 receptor (DRD2) small molecule antagonists, cell-based qHTS assay (AID 1963595; active = well fitted inhibition curve with a large enough effect in the signal ratio in the repeat runs, with a control signal flat; the % refers to the signal ratio; also: potency is read from the fitted curve at half-maximal effect). In a few lines:
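Cells were plated and grown for 24 h at 37 °C. Ro20-1724 (0.1 mM final) went in first, then compound for 10 min. NKH477 (200 nM) with quinpirole (12 nM) followed for 30 min at RT, then HTRF detection reagents for 1 h.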

A short description of assay [20]: p53 small molecule agonists, cell-based qHTS assay (AID 1963582; active = well fitted activation curve with a large enough effect in the signal ratio in the repeat runs, not every such curve was filed as active; the % refers to the signal ratio). The gist of the method: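 Quantitative HTS in p53RE-bla cells: after a 5 h settling period, compounds delivered in DMSO were left on cells for 16 h at 37 C, and reporter induction was measured as fluorescence following 2 h substrate loading.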

Drawing on PubChem BioAssay (Tox21), this text covers Potency for seven molecules.

Unmarked numbers belong to inactive results. Results filed as inconclusive are left out. Calls of active or inactive are those of the source. Unless noted, calls follow the shape of the full dose curve.

Sequence of 5-hydroxytryptamine receptor 2A (Homo sapiens) (P28223 whole entry, looked up): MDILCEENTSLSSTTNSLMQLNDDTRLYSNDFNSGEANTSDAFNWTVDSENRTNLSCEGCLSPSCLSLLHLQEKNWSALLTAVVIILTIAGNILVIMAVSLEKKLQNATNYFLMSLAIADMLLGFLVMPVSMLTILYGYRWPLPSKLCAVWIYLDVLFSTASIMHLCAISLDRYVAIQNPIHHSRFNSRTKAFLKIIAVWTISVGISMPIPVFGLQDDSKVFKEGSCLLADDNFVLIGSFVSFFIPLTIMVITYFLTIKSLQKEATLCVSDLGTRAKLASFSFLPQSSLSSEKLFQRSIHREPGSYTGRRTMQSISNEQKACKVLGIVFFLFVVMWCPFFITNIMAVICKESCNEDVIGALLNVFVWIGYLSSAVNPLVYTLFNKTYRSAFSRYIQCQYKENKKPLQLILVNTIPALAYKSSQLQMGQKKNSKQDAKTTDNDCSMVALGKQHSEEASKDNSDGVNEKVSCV
Sequence of KiSS-1 receptor (Homo sapiens) (Q969F8 whole entry, looked up): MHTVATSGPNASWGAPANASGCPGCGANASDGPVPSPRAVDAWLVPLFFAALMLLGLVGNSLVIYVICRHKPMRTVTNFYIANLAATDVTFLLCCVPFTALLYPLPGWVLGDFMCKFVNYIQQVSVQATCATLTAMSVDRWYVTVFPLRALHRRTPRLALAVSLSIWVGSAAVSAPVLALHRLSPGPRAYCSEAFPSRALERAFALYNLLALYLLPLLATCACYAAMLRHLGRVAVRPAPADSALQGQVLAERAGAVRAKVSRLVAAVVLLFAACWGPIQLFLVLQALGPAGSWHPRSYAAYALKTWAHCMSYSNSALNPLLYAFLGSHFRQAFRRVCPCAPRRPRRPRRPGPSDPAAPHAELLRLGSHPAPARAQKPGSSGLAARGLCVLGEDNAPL
Sequence of Beta-2 adrenergic receptor (Homo sapiens) (P07550 whole entry, looked up): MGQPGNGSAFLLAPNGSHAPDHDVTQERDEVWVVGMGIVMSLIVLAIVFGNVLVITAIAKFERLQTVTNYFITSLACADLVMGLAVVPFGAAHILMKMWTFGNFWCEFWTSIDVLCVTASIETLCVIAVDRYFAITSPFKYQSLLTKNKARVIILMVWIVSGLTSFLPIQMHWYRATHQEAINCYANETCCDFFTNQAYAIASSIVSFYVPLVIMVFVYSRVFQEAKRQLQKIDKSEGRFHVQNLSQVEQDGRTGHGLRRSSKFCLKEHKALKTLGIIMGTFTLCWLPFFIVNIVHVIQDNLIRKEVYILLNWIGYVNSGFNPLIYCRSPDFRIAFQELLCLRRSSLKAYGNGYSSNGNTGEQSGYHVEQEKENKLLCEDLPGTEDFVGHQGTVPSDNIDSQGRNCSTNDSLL

Consider `ClCc1ccc(Cl)cc1Cl`, for which the Potency entry in assay [1], in assay [2], in assay [3], in [4], in assay [5] and in [6] was “inactive” each time. Further, the Potency result in assay [7], in assay [8], in assay [9], in assay [10], in assay [11] and in [12] was “inactive” each time. For the same molecule, the Potency entry in assay [13], in assay [14], in [15], in assay [16], in assay [17] and in assay [18] was “inactive” in each case. In addition, in assay [19], the Potency result is “inactive”.
Turning to `CC(CCc1ccccc1)NC(C)C(O)c1ccc(O)cc1` (stereo not given), the Potency entry in assay [1], in [2], in [3], in assay [4], in assay [5] and in assay [6] was “inactive” each time. The Potency entry in assay [7], in assay [8], in [9], in [20], in [11] and in assay [12] was “inactive” in each case. Further, the Potency result in [13], in assay [14], in [15], in assay [16], in assay [17] and in [18] was “inactive” throughout.
In the case of `CCOC(=O)CBr`, the Potency entry in [1], in assay [2], in assay [3], in [4], in assay [5] and in [6] was “inactive” in each case. The Potency result in assay [7], in assay [8], in assay [9], in assay [20], in [11] and in [12] was “inactive” in each case. In addition, the Potency result in assay [13], in [14], in assay [15], in [16], in [17] and in assay [18] was “inactive” each time. In addition, the Potency result in assay [19] is “inactive”.
On to `O=c1[nH]c2cc(Cl)ccc2n1C1CCNCC1`, for which the Potency result in [1], in assay [2], in [3], in assay [4], in assay [5] and in assay [6] was “inactive” throughout. For the same molecule, the Potency entry in assay [7], in assay [8], in assay [9], in assay [20], in assay [11] and in assay [12] was “inactive” in each case. The Potency result in assay [13], in [14], in assay [15], in assay [16], in assay [18] and in assay [19] was “inactive” each time.
In the case of `CN(CCCC(O)c1cccnc1)N=O` (stereo not given), the Potency entry in assay [1], in assay [2], in assay [3], in [4], in assay [5] and in assay [6] was “inactive” each time. The Potency entry in assay [7], in assay [8], in [9], in assay [20], in assay [11] and in [12] was “inactive” each time. Also, the Potency entry in assay [13], in assay [14], in [15], in [16], in assay [17] and in assay [18] was “inactive” each time. In assay [19], the Potency entry is “inactive”.
As to `O=C1NCN(c2ccccc2)C12CCN(CC1COc3ccccc3O1)CC2` (stereo not given), the Potency entry in [1], in assay [2], in assay [3], in [4], in assay [5] and in assay [6] was “inactive” each time. Also, the Potency entry in assay [7], in [8], in assay [9], in assay [10], in assay [13] and in [14] was “inactive” throughout. Moreover, the Potency result in [18] is “inactive”. Further, the values for the Potency in [12] and in assay [19] were 42.5 nM (active) and 37.6 nM (active), respectively.
Regarding `C[N+](C)(C)CCCl`, the Potency entry in assay [1], in assay [2], in assay [3], in assay [4], in assay [5] and in assay [6] was “inactive” each time. In addition, the Potency result in assay [7], in assay [8], in assay [9], in assay [20], in [11] and in [12] was “inactive” each time. Moreover, the Potency result in assay [13], in assay [15], in [17], in assay [18] and in assay [19] was “inactive” in each case.
